A selection: hits, their analogues and other compounds. The true share with any hit is near 13%.
USP17 block: blocks human USP17 ubiquitin-rhodamine cleavage | A8MUK1 | purified USP17, Ub-rhodamine cleavage fluorescence, 3 h | inhibition, % at 50 µM | 47,000 compounds, 6.5% hits
USP30 block: human USP30 deubiquitinase inhibition. Q70CQ3. purified USP30, Ub-rhodamine cleavage fluorescence. inhibition, % at 25 µM. 47,000 compounds, 5.3% hits
USP28 inh: inhibitors of human USP28 deubiquitinase; Q96RU2; inhibition, % at 25 µM; 47,000 compounds, 3% hits; AID 1645857; purified USP28, Ub-rhodamine cleavage fluorescence, 30 min
USP8 inh: human USP8 deubiquitinase inhibition. P40818. purified USP8, Ub-rhodamine cleavage fluorescence, 30 min. inhibition, % at 20 µM. 47,000 compounds, 4.2% hits. AID 1645853
USP7 block: human USP7 deubiquitinase inhibition. Q93009. purified USP7, Ub-rhodamine cleavage fluorescence. inhibition, % at 20 µM. 47,000 compounds, 0.3% hits
USP10 inh: human USP10 deubiquitinase inhibition | purified USP10, Ub-rhodamine fluorescence, 60 min | 47,000 compounds, 1.1% hits | Q14694 | inhibition, % at 20 µM
* hit, by the source's call; i = inactive; . = no result given. Cut-off read from the data, not from the text of the source: active = inhibition above about 30%; inactive = the rest.

SMILES	USP17 block	USP30 block	USP28 inh	USP8 inh	USP7 block	USP10 inh
COc1cc2c(c(OC)c1OC)-c1ccc(N3CCN(c4ccc(F)cc4)CC3)c(=O)cc1[C@@H](NC(C)=O)CC2	-11	-16	0	0	4	-6
COc1cc2ccccc2cc1C(=O)Nc1cccc(C)c1C	57*	.	.	6	8	4
O=C1NC2(CCN(S(=O)(=O)c3ccc(Cl)cc3)CC2)Nc2ccccc21	-1	-8	-31	17	7	6
COc1ccccc1-c1noc(-c2nn(-c3ccc(C)c(C)c3)ccc2=O)n1	10	-6	-2	-4	-25	-4
Cc1oc2nc[nH]c(=O)c2c1C(=O)NCc1ccccc1	-140	i	-145	-121	-18	-5
COc1cccc(C(=O)Nc2ccc3nc(N4CCN(c5ncccn5)CC4)cc(C)c3c2)c1OC	59*	85*	24	59*	-77	-3
CC1CC(=O)N(Cc2ccc([N+](=O)[O-])cc2)c2ccccc2S1 (centres undefined)	-8	33*	62*	-113	-138	4
COc1ccc(CNC(=O)Cn2c(=O)[nH]c3c(-c4ccccc4F)c[nH]c3c2=O)cc1	-18	-31	-47	87*	18	22
Cc1cn2c3c(=O)n(C)c(=O)n(C)c3nc2n1Cc1cccc2ccccc12	7	48*	10	-80	7	3
C[C@H](NC(=O)[C@@H]1Cc2c([nH]c3ccccc23)C2c3ccccc3C(=O)N21)C(=O)NCc1ccc2c(c1)OCO2 (some centres undefined)	34*	-49	10	28	-8	-6
CS(=O)(=O)N1CCc2cc(C(=O)Nc3ccc(Cc4ccncc4)cc3)ccc21	-9	6	75*	-11	-2	5
Cc1cc(N2CCCCC2)nc2ccc(NC(=O)CCC(=O)NC(C)c3ccc4c(c3)OCCO4)cc12 (centres undefined)	36*	11	17	19	0	-4
O=C(CN1C(=O)CC(c2ccccc2)=Nc2ccccc21)NCc1ccccc1Cl	3	2	-8	1	0	5
c1ccc(-c2cc3nc(NCCc4ccncc4)ccn3n2)cc1	0	2	-2	-25	0	-7
COc1ccccc1N1CCN(S(=O)(=O)c2cc3c(cc2C)NC(=O)CO3)CC1	-6	-19	-13	0	-7	-3
Fc1ccc(-c2cnc([C@@H]3COCCN3C3CCNCC3)[nH]2)c(F)c1	10	-28	7	20	0	0
O=C(CCn1c(=O)c2ccccc2n(Cc2cc(=O)n3ccccc3n2)c1=O)N1CC=C(c2ccccc2)CC1	-19	-15	-5	-4	0	-2
Cc1cccc(NC(=O)Nc2cccc(-c3nnc(-c4ccccc4)o3)c2)c1	16	25	15	17	5	9
CCCc1cc(C2CCCN2C(=O)c2cc(-c3ccccc3)on2)no1 (centres undefined)	9	20	12	12	2	6
CCc1cccc(Nc2nc3ccncc3n(Cc3ccccc3)c2=O)c1	.	0	-18	-15	5	-6
Cn1c(=O)c(N2CCN(C(=O)CCC3CCCCC3)CC2)nc2ccncc21	-10	0	-7	0	-8	-3
CC(=O)Nc1cccc(NC(=O)COc2cccc3ccc(N4CCCC4)nc23)c1	53*	15	15	6	3	5
O=S(=O)(O)c1cc2cc3ccccc3cc2[nH]1	61*	-41	0	87*	-5	-2
Cc1cc(=O)n2nc(-c3cccs3)nc2n1CC(=O)Nc1cccc(C(F)(F)F)c1	5	-11	5	15	7	4
O=C(CN1C(=O)[C@H]2CCCN2c2ncccc21)Nc1cccc2c1CCCC2	1	-56	-16	-5	-13	-14
SMILES	USP17 block	USP30 block	USP28 inh	USP8 inh	USP7 block	USP10 inh
O=C(Cn1c(=O)[nH]c2c(-c3ccccc3)c[nH]c2c1=O)N1CCCCCC1	-48	-100	-23	46*	9	1
O=C(COc1ccccc1)N(Cc1ccccc1O)c1ccccc1Cl	29	33*	25	14	12	15
O=c1c2cc(Br)ccc2[nH]c(=S)n1Cc1cccnc1	.	13	11	88*	20	32*
O=C(NC1CCCCCC1)c1cn(-c2cc(N3CCOCC3)ncn2)cn1	-2	3	7	-10	-3	-1
NS(=O)(=O)c1cccc(NC(=O)/C=C/c2cn(-c3ccccc3)nc2-c2cccc([N+](=O)[O-])c2)c1	4	34*	23	71*	19	63*
CCc1nc2cc3c(cc2n1CC(=O)N1CCOCC1)OCCO3	-8	-6	-6	0	0	1

Bioassay records deposited in PubChem BioAssay by Buhrlage Lab, Dana-Farber Cancer Institute and Novartis Institutes for BioMedical Research (Cambridge, Mass).
